# From PubChem BioAssay AID504847 (National Center for Advancing Translational Sciences (NCATS), 2011)
# Values joined by “and” are separate entries in the source; they are usually repeats but may differ in a detail not shown here. Identical values can stand only once. About 3,700 (0.93%) of roughly 400,000 compounds were called active. About 3% were inconclusive and are not listed. The sample as a whole holds a higher share of actives than the screen did. Values without a mark were called inactive. Calls follow the shape of the dose curve; as a rule, active = well fitted inhibition curve with a large enough effect; inconclusive = small, poorly fitted or top-dose-only effect, or another doubt; inactive = no such curve, though single readings can be large or run the other way. Where a SMILES comes first, the peptide text is derived from it. Side-chain parts run from the residue outwards. [ ]: non-standard residue; d: D form. The star is where a group is joined. X1 = CCC(C)C(N)C1=NC(C(=O)*)CS1; Orn = NCCC[CH](N)C(=O)O
# Biological target: Vitamin D3 receptor (Homo sapiens) (UniProt P11473)
# Assay: Inhibitors of the vitamin D receptor (VDR): qHTS
# Conditions: VDR-SRC2-3 peptide fluorescence polarization, 2 h; max response, negative = inhibition: hits give low values
# How it was run: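 Fluorescence polarization assay measuring small-molecule disruption of VDR binding to the coregulator peptide SRC2-3. Compounds were pin-transferred (23 nl) into the reagent mix and incubated 2 h at room temperature before reading.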
# % is scaled to controls: 0 for no effect and ±100 for the full control effect; potency is read from the fitted curve at half-maximal effect.
# Chain of Vitamin D3 receptor (Homo sapiens) (P11473 whole entry, looked up): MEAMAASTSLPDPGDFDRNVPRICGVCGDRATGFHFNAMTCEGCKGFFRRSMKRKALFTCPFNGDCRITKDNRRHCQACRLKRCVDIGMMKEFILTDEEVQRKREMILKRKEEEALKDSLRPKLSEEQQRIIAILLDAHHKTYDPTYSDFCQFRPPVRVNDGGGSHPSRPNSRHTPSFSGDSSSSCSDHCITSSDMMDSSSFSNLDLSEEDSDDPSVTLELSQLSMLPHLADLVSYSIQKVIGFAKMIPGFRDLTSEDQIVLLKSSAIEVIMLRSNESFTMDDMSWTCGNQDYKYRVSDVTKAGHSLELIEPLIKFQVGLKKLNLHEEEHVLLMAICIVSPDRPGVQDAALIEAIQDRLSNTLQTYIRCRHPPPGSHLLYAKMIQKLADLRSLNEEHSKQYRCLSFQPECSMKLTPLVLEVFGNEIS
Structure (SMILES),"max response, negative = inhibition",Potency
COc1ccc(CCN2C(=O)c3oc4cc(C)cc(C)c4c(=O)c3C2c2ccccc2F)cc1OC (centres undefined),4.42%,–
Cc1ccc(CSCC2Nc3ccc(C(=O)N4CCN(c5ccc(F)cc5)CC4)cc3NC2=O)cc1 (centres undefined),–,79.4 µM (active)
COc1cc(NC(=O)CSc2nc3nc(C)c(Cc4ccc(C)cc4)c(C)n3n2)cc(OC)c1OC,12.5%,–
CCC(C)C(N)C1=NC(C(=O)NC(CC(C)C)C(=O)NC(CCC(=O)O)C(=O)NC(C(=O)NCCCCC2NC(=O)C(CC(N)=O)NC(=O)C(CC(=O)O)NC(=O)C(Cc3cnc[nH]3)NC(=O)C(Cc3ccccc3)NC(=O)C(C(C)CC)NC(=O)C(CCCN)NC2=O)C(C)CC)CS1 (stereo not drawn) (cyclo(DNK([Ile-Glu-Leu-X1])[Orn]IFH); configuration not given here),-26.4%,–
CCOc1ccc(NC(=O)CSc2c3c(nc4ccccc24)CCCC3)cc1,0.351%,–
O=C(O)C(c1ccccc1)N1C(=O)/C(=C\c2ccc(-c3cccc(Cl)c3)o2)SC1=S (centres undefined),–,79.4 µM (active)
CCOc1ccc(C(=O)CCN2CCOCC2)cc1,–,50.1 µM (active)
Cc1c(S(=O)(=O)O)oc2c1C(=O)C(=O)c1c-2ccc2c1CCCC2(C)C,–,8.91 µM (active)
Cc1cccc(NC(=O)CSc2ncc(-c3ccccc3)[nH]2)c1C,-15.6%,–
CC(=O)Nc1ccc(S(=O)(=O)Nc2ccc(N3CCCCC3)cc2)cc1,6.02%,–
Cc1cccc(-c2nc(SCc3ccc(Br)cc3)n3[nH]c(=O)cc3n2)c1,11.8%,–
CCOC(=O)C1C/C(=C\C(C)=O)c2cccc(C(F)(F)F)c2O1 (centres undefined),-3.65%,–
Cc1ccc(C(=O)Nc2ccc3[nH]c(=O)c(=O)[nH]c3c2)cc1,-3.19%,–
CSc1nnc(NC(=O)c2nc(S(=O)(=O)Cc3ccc(C)cc3)ncc2Cl)s1,–,11.2 µM (active)
CC(C)NC(=O)N1CC[C@@]2(CCCN(C(=O)c3ccco3)C2)C1,-6.63%,–
C#CCOc1ccccc1/C=C1/C(=O)ON=C1C,-13.5%,–
Cc1ccc(-n2c(SCC(=O)c3ccccc3)nc3c([nH]c4ccccc43)c2=O)cc1,23.5%,–
COc1ccc(Cl)cc1NC(=O)c1sc2nc3c(cc2c1N)CN(C)CC3,-1.58%,–
COc1cc(C(=O)N2CCN(c3ccc(Nc4ccc(C)cc4)nn3)CC2)cc(OC)c1OC,13.1%,–
COc1cc(/C=C2/C(=O)NN(c3cccc(Cl)c3)C2=O)cc(Br)c1O,–,22.4 µM (active)
CC(=O)N1c2ccc(S(=O)(=O)N3CCCCCC3)cc2CC1C(=O)NCc1ccccc1C (centres undefined),5.71%,–
COc1ccc(N=Nc2c(-c3ccc(OC)cc3)[nH]oc2=O)cc1,-12%,–
CCOc1cccc2cc(-c3cn4c(n3)sc3cc(C)ccc34)c(=O)oc12,10.9%,–
Cc1cccc(C)c1NC(=O)NC1=CCCN1C,8.2%,–
CCOC(=O)c1cc2c(=O)n3ccccc3nc2n(CC2CCCO2)c1=NC(=O)c1ccccc1F (centres undefined),-16%,–
CCc1ccccc1NC(=O)c1sc2nc3c(cc2c1N)CN(Cc1ccccc1)CC3,-9.37%,–
O=C1C=C(c2ccc(Cl)cc2)C(=O)N1Nc1ccccc1,–,22.4 µM (active)

Structure (SMILES),"max response, negative = inhibition",Potency
O=C(c1ccco1)N1CCC[C@@]2(CCN(c3ccccc3)C2)C1,–,44.7 µM (active)
CCCCCCCCCCCCCCCCO,0.1% and 6.37%,–
CC1=C(c2ccc(C)c(C)c2)S(=O)(=O)NC1=NCc1ccccc1Cl,4.51%,–
CN(Cc1ccccc1)C(=O)c1cc2c(=O)n(C)c3ccccc3c2s1,-5.87%,–
CCOc1cc(C(=O)OCC(=O)Nc2cccc(C)c2)ccc1OCC(=O)N1CCOCC1,8.55%,–
CSc1sc(C(=O)NC(=O)NCc2cccnc2)c(C)c1-c1ccon1,1.93%,–
O=C(NCCCO)C(=O)Nc1c2c(nn1-c1ccccc1)CSC2,5.32%,–
O=C(CN1CCOCC1)N/N=C/c1ccc(-c2ccc(Br)cc2)o1,13.8%,–
COc1cc2c(cc1OC)CC(=O)N(CCCN(C)C[C@H]1Cc3cc(OC)c(OC)cc31)CC2,7.93%,–
CCOC(=O)C1=NO[C@@]2(C=C(Br)C(=O)[C@H]3O[C@H]32)C1,–,11.2 µM (active)
Cc1ccccc1NC(=O)CSC(=O)c1ccccc1,–,79.4 µM (active)
COc1cc(/C=N/O)cc(Br)c1OCc1cccc(Cl)c1,4.44%,–
CCc1nn(CC(=O)Nc2cccc(C)c2C)c(=O)c2cc3sccc3n12,-8.74%,–
CCOC(=O)c1ccccc1N1C(=O)C2Sc3[nH]c(=O)sc3C(/C=C/c3ccccc3)C2C1=O (centres undefined),-26.2%,–
CN(C)N=Nc1ccc2nc[nH]c2c1,–,35.5 µM (active)
CCOc1cccc(CC(=O)N2CCc3c([nH]c4ccccc34)C2c2ccc(F)cc2)c1OCC (centres undefined),6.55%,–
Cc1ccc(NC(=O)C(=O)NCC(c2cccnc2)N2CCOCC2)cc1 (centres undefined),7.68%,–
COc1ccccc1OCCC(=O)OCC(=O)NCc1ccccc1,-14.2%,–
O=S(=O)(c1ccccc1)c1nc(-c2ccc(Cl)cc2Cl)oc1N1CCCCC1,1.4%,–
O=C(Nc1cccc(F)c1)c1cc(-c2ccco2)nc2ccccc12,-14.8%,–
COc1ccc2ncc3c(-c4ccc(C)c(C)c4)nn(CC(=O)NC4CCCC4)c3c2c1,5.23%,–
COCCn1c(=O)c(-c2ccccc2)nc2cnc(N3CCOCC3)nc21,8.94%,–
N#Cc1ccccc1Cn1cnc2nc3c(cc2c1=O)CCCC3,-2.58%,–
CCc1nn(CC(=O)N2CCN(c3ccc(Cl)cc3)CC2)c(=O)c2cc3occc3n12,22.3%,–
Cc1ccc(CS(=O)(=O)CCC(=O)NCc2ccc(F)cc2)cc1,-16.2%,–
CC(C)(C)NC(=O)NC(=O)COC(=O)C1c2ccccc2Oc2ccccc21,-16.6%,–
Nc1ccccc1SC(C[N+](=O)[O-])c1ccccc1 (centres undefined),–,3.55 µM (active)
